Assay in all cases: NCI-60 one-dose screen, 48 h (100 = growth as untreated, 0 = no growth, -100 = all killed)
What all share (settings): 10 µM unless noted

Assay [1] deals with DU-145 prostate.
In assay [2] the test system is K-562 leukemia.
For assay [3], the system named is MALME-3M melanoma.
Assay [4] has as its system MDA-MB-231 breast.
Assay [5] deals with RXF 393 renal.
The subject of assay [6] is SF-268 CNS.
Assay [7] deals with SF-295 CNS.
Assay [8] concerns SF-539 CNS.
Assay [9] has as its system UACC-257 melanoma.
Assay [10] has as its system M14 melanoma.
Assay [11] relates to HCT-15 colon.
Assay [12] relates to HT29 colon.
The subject of assay [13] is SNB-75 CNS.
For assay [14], the system named is SNB-19 CNS.
Assay [15] has as its system U251 CNS.
In assay [16] the test system is PC-3 prostate.
Assay [17] deals with UACC-62 melanoma.
The test system of assay [18] is LOX IMVI melanoma.
Assay [19] has as its system SK-MEL-28 melanoma.
For assay [20], the system named is SK-MEL-5 melanoma.

About 83,000 compounds went through this panel and 20% of them were active in at least one assay; those are over-represented in the sample as a whole.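 Values shown are percent growth following 48 h exposure of cells in 96-well plates to a single concentration of compound; below 10 was considered active.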 Values without a mark were called inactive. Calls of active or inactive are those of the source.

Results on eight compounds are retold here after PubChem BioAssay (NCI).

For `C[C@@H](Oc1cc(C(=O)Nc2ccc(C(=O)N3CCN(C)CC3)cc2)nnc1N)c1c(Cl)ccc(F)c1Cl`, the growth was 84.7% in assay [1]; 28.7% in assay [2]; 65.2% in [3]; 62.2% in assay [4]; 62.6% in assay [5]; 70.3% in assay [6]. Moreover, the growth in assay [7] is 13.9%; in assay [8] it was 64.9%; in assay [9] it was 60.9%; in assay [10], 76.9%; in assay [11], 46.9%; in [12], 9.76% (active). Also, the growth in assay [13] was 71.2%; in [14] it was 75.7%; in [15], 52.1%; in assay [16], 52.4%; in assay [17], 62%; in assay [18], 33.2%. For the same compound, in [19], the growth was 70.9%.

Consider `O=C1OCC2=C1C(c1cccc(F)c1)c1cc3c(cc1N2CCO)OCCO3` (stereo not given), for which the growth in [1] was 14.3%; in [2], 8.66% (active); in assay [3] it was 46.2%; in assay [4], 24.8%; in assay [5], 4.45% (active); in assay [6], 34.5%. For the same compound, the growth was -15.9% (active) in [7]; -31.7% (active) in [8]; 89% in assay [9]; -9.63% (active) in [10]; 9.75% (active) in assay [11]; 4.94% (active) in [12]. Further, the growth in assay [13] was 27.3%; in assay [15] it was 17.8%; in [16], 24.8%; in assay [20], 8.33% (active); in assay [17] it was 33%.

Take `C=CC(=O)Nc1cccc(Nc2nc(Nc3ccc(N4CCN(C(C)=O)CC4)cc3OC)ncc2C(F)(F)F)c1`: the growth in assay [1] is 16.7%; in [2] it was 18.7%; in assay [3], 22.2%; in assay [4], 21.7%; in assay [5], -11.2% (active); in assay [6] it was 24.1%. The growth in assay [7] was 39.5%; in [8], 18.6%; in assay [9], 24.5%; in assay [10], 16.9%; in assay [11], 5% (active); in assay [12] it was -7.05% (active). The growth in [13] is 16.1%; in assay [14] it was 39.6%; in [15] it was 30.1%; in assay [16] it was 27.6%; in [17] it was 11.1%; in assay [18], 6.36% (active). Besides, the growth in [19] was 50.6%.

On to `O=C(Cc1ccc(/C=C/C(=O)c2ncc[nH]2)cc1)Nc1ccc(Br)cc1`, for which the growth in [1] is 19.9%; in [2] it was 1.86% (active); in assay [3] it was 74.4%; in assay [4] it was 10%; in assay [5] it was 19.4%; in [6], 22.2%. The growth was 26.9% in [7]; -51.1% (active) in assay [8]; 69.8% in assay [9]; 31.4% in assay [10]; -5.46% (active) in assay [11]; -21% (active) in [12]. Besides, the growth in [13] is 40.5%; in assay [14] it was 8.45% (active); in assay [15], -63.5% (active); in assay [16], 17%; in assay [17], 31%; in assay [18], -65% (active). In [19], the growth is 73.4%.

For the compound `CCN1CCN(Cc2ccc(-c3cc4c(N[C@H](C)c5ccccc5)ncnc4[nH]3)cc2)CC1`, the growth in assay [1] is 40.5%; in assay [2] it was 5.11% (active); in assay [3], 1.62% (active); in [4], 30.3%; in assay [5] it was 26.4%; in assay [6], 52%. For the same compound, the growth in assay [7] was 68.8%; in [8] it was 60.5%; in assay [9] it was -5.38% (active); in [10], 7.83% (active); in assay [11], 50.1%; in assay [12], 4.82% (active). Further, the growth in assay [13] was 75.1%; in assay [15], 56.8%; in [16], 41.3%; in [20], 59.8%; in assay [17] it was 7.59% (active); in assay [18], 13.5%. Besides, the growth in [19] was 16.7%.

As to `COc1cc2c(Oc3ccc(NC(=O)C4(C(=O)Nc5ccc(F)cc5)CC4)cc3F)ccnc2cc1OCCCN1CCOCC1`, the growth in [1] was 16.4%; in assay [2], -12.1% (active); in [3], -71.6% (active); in [4] it was -60.3% (active); in assay [5] it was -94.5% (active); in assay [6], 11.6%. In addition, the growth is -82.9% (active) in assay [7]; -90.5% (active) in [8]; -85.3% (active) in [9]; -65.9% (active) in [10]; -26% (active) in assay [11]; -59.2% (active) in assay [12]. Also, the growth in [13] is -96.9% (active); in assay [14], 10.6%; in assay [15], -57.8% (active); in assay [16], 7.39% (active); in assay [20], -96.1% (active); in [18] it was -89.5% (active). Moreover, the growth in assay [19] is -78.2% (active).

Take `C[C@@H]1COC(Nc2ccc3ncnc(Nc4ccc(OCc5nccs5)c(Cl)c4)c3c2)=N1`: the growth in assay [1] was 36.1%; in [2] it was 22.6%; in assay [3] it was 38%; in assay [4], 42.8%; in assay [5], 49.1%; in assay [6] it was 46.5%. Moreover, the growth is 18.9% in assay [7]; 65.5% in [8]; 48.3% in assay [9]; 19.5% in assay [10]; 29.2% in assay [11]; 14.8% in assay [12]. For the same compound, the growth in [13] was 27.9%; in assay [15], 42.3%; in [16], 8.43% (active); in assay [20], -39% (active); in assay [17] it was 23.5%; in assay [18], 17.8%. Besides, the growth in [19] was 29.8%.

As to `Cc1nc2ccc(-n3ncc(C(=O)c4cc5ccccc5[nH]4)c3N)cc2[nH]1`, the growth was 60.7% in assay [1]; 17.4% in assay [2]; 64.5% in [3]; 53.9% in assay [4]; 15.5% in assay [5]; 50.5% in assay [6]. Moreover, the growth in assay [7] is 53.5%; in [8] it was -2.11% (active); in [9], 79.5%; in [10], 61.1%; in assay [11] it was 30.9%; in [12], 23.1%. The growth was 39.9% in assay [13]; 24.4% in assay [15]; 41.1% in assay [16]; 32.8% in assay [20]; 43.5% in [17]; 14.8% in assay [18]. Moreover, the growth in [19] was 69.7%.
